From PubChem BioAssay (NCI) come the findings set out here.

Experiment in all cases: NCI-60 one-dose screen, 48 h (100 = growth as untreated, 0 = no growth, -100 = all killed)
What all share (conditions): 10 µM unless noted

Experiment [1] has as its system NCI-H23 lung.
The test system of experiment [2] is NCI-H226 lung.
In experiment [3] the test system is NCI-H322M lung.
In experiment [4] the test system is HOP-62 NSCLC.
Experiment [5] concerns NCI-H460 lung.
In experiment [6] the test system is HOP-92 NSCLC.
Experiment [7] concerns NCI-H522 lung.
Experiment [8] concerns A549/ATCC NSCLC.
Experiment [9] has as its system 786-0 renal.
The test system of experiment [10] is COLO 205 colon.
For experiment [11], the system named is DU-145 prostate.
Experiment [12] has as its system MALME-3M melanoma.
The subject of experiment [13] is MDA-MB-231 breast.
Experiment [14] relates to RXF 393 renal.
Experiment [15] relates to SF-268 CNS.
Experiment [16] has as its system SF-295 CNS.
Experiment [17] relates to SF-539 CNS.
Experiment [18] deals with UACC-257 melanoma.
The test system of experiment [19] is M14 melanoma.
Experiment [20] deals with K-562 leukemia.

About 83,000 compounds went through this panel and 20% of them were active in at least one assay; those are over-represented in the sample as a whole.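 Negative percent growth values reflect cell death: -40 means 40% of the cells present at the start died, and -100 means all died.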 A number with no mark means an inactive call. The source made the active and inactive calls. The calls were made as follows: active = growth percent below 10; inactive = the rest.

Regarding `CC(=O)OC[C@]1(C)C=C2C(=O)[C@](C)(O)C3(CC3)C(C)=C2[C@H]1OC(=O)N(C)CCN(C)C(=O)OC(C)(C)C`, the growth in [1] was -17.8% (active); in [2] it was 24.7%; in experiment [3], 12.4%; in experiment [4] it was -19.9% (active); in [5] it was 0.38% (active); in experiment [6], -13.4% (active). The growth was -47% (active) in experiment [7]; 4.55% (active) in experiment [8]; 0.73% (active) in [9]; -66.8% (active) in [10]; 3.6% (active) in experiment [11]; -44% (active) in experiment [12]. Also, the growth is 4.31% (active) in experiment [13]; -68.2% (active) in experiment [14]; 7.08% (active) in experiment [15]; 6.27% (active) in [16]; -37.1% (active) in experiment [17]; 33.7% in [18]. The growth in [19] is -29.4% (active).

With `O=C(N/N=C\c1ccc(N(CCCl)CCCl)cc1)c1cccc([N+](=O)[O-])c1`, the growth in [1] was 87.7%; in [2] it was 46.6%; in experiment [3] it was 121%; in experiment [4], -2.12% (active); in experiment [5], 69.1%; in experiment [6] it was 92.4%. For the same compound, the growth in experiment [7] is 107%; in experiment [8] it was 90.4%; in experiment [9], 96.7%; in [10], 102%; in [11], 85.9%; in experiment [12], 100%. For the same compound, the growth in experiment [13] is 89.2%; in [14] it was 98.5%; in experiment [15] it was 76.7%; in experiment [16], 88.4%; in experiment [17], 81%; in [18] it was 92.7%. In addition, the growth in experiment [19] is 110%.

On to `O=C([O][Hg][CH2]C1COCC([CH2][Hg][O]C(=O)c2ccccc2)O1)c1ccccc1` (stereo unspecified), for which the growth in experiment [1] was 90.2%; in experiment [2] it was 106%; in [3], 110%; in experiment [4], 127%; in experiment [5], 106%; in experiment [6], 77%. For the same compound, the growth is -53.3% (active) in experiment [7]; 105% in experiment [8]; 104% in [9]; -23.1% (active) in experiment [10]; 4.71% (active) in [20]; -80.5% (active) in [12]. For the same compound, the growth in [13] was 105%; in [14], 87.5%; in experiment [15] it was 104%; in experiment [16], 96.8%; in [17], 113%; in [18] it was -69.4% (active). In experiment [19], the growth is 71.7%.

On to `CC1(C)N=C(N)N=C(N)N1c1ccc(CCC(=O)Nc2ccc(S(=O)(=O)F)cc2)c(Cl)c1`, for which the growth is 29.9% in experiment [1]; 46.6% in experiment [2]; 57.9% in experiment [3]; 19.9% in experiment [4]; 6.19% (active) in experiment [5]; 33.7% in [6]. Moreover, the growth in experiment [7] is -0.414% (active); in experiment [8] it was -5.32% (active); in experiment [9] it was 20.6%; in [10], 45.3%; in [11], 40.2%; in experiment [12], 83.1%. The growth in [13] is 51.7%; in [15], 28.1%; in experiment [16] it was 30%; in experiment [17], 11.9%; in experiment [19] it was 23.4%.

Regarding `O=P(N1CC1)(N1CC1)N1CCc2ccccc21`, the growth in [1] is 103%; in experiment [2] it was 105%; in experiment [3] it was 108%; in experiment [4] it was 105%; in experiment [5], 63.3%; in experiment [6] it was 115%. The growth in experiment [7] is 109%; in experiment [8], 101%; in experiment [9], 106%; in experiment [10], 117%; in experiment [11], 112%; in experiment [12] it was 109%. Besides, the growth in experiment [13] is 104%; in experiment [14] it was 109%; in [15] it was 103%; in experiment [17], 105%; in experiment [18], 110%.

As to `Cc1cc(NC(=O)NCc2ccc(N3C(N)=NC(N)=NC3(C)C)cc2)ccc1S(=O)(=O)F`, the growth was 29.2% in [1]; 101% in experiment [2]; 54.7% in [3]; 23.4% in experiment [4]; 4.48% (active) in [5]; 88.9% in experiment [6]. Moreover, the growth in experiment [7] was 16.5%; in experiment [8], -3.03% (active); in [9], 26.2%; in [10], 29.3%; in experiment [11] it was 42.7%; in experiment [12] it was 56.9%. The growth in [13] is 58.5%; in [15] it was 31.6%; in experiment [16] it was 27.9%; in [17], 19.5%.

Turning to `Cc1ccc(S(=O)(=O)F)cc1C(=O)O`, the growth is 96.5% in experiment [1]; 95.8% in experiment [2]; 77.6% in [3]; 97.7% in experiment [4]; 111% in [5]; 118% in experiment [6]. Also, the growth in experiment [7] was 85.8%; in experiment [8] it was 98.3%; in experiment [10], 103%; in [11], 104%; in experiment [20], 109%; in experiment [12], 86.8%. Further, the growth in experiment [13] is 107%; in experiment [15], 101%; in experiment [16], 95.1%; in experiment [17], 94%; in experiment [18] it was 93.3%; in experiment [19], 110%.

`Cc1sc2c(c1C)C(c1ccc(Cl)cc1)=N[C@@H](CC(=O)OC(C)(C)C)c1nnc(C)n1-2`: the growth in experiment [1] was 28.5%; in experiment [2] it was 71.8%; in experiment [3], 37.3%; in experiment [4], 36.8%; in experiment [5], 39.9%; in [6], 21.2%. In addition, the growth in experiment [7] was 2.71% (active); in experiment [8] it was 37.9%; in [9], 46%; in [10], 19.3%; in experiment [11], 57%; in experiment [12], 57%. The growth in experiment [13] is 42.8%; in experiment [15], 51%; in experiment [16], 37.6%; in [17], 37.5%; in experiment [18] it was 58.1%.

For the compound `N#CC1C(C#N)C2CCC1C1C2N1c1ccccc1` (stereo unspecified), the growth in experiment [1] was 117%; in [2], 101%; in experiment [3], 92.3%; in experiment [4] it was 97.4%; in experiment [5], 108%; in [6], 74.5%. Also, the growth in experiment [7] was 108%; in experiment [8], 126%; in experiment [9], 107%; in [10], 103%; in experiment [11] it was 118%; in experiment [12], 85.7%. Also, the growth in experiment [13] is 110%; in experiment [14], 103%; in experiment [15] it was 104%; in [16], 103%; in [17], 104%; in experiment [18], 117%. In [19], the growth is 101%.
